# Screening results (PubChem BioAssay)
# MCF10A rereplic: DNA re-replication induction in MCF 10a cells. 350,000 tested, 2.9% active. MCF 10A DNA re-replication, Hoechst nuclear intensity, 48 h. AID 624296. Potency, µM (doses to about 46.1 µM), usual class: activators; further: nearly all actives have a fitted effect of over 50% in size
# RORg inh: ROR gamma (mouse) transcription inhibition; AID 2551; Drosophila S2 Gal4-RORgamma UAS-luciferase reporter, 20 h; Potency, µM (doses to about 53.6 µM), hits mostly inhibitors; 310,000 tested, 5.4% active; P51450; further: nearly all actives have a fitted effect of over 60% in size
# Target sequence (P51450 whole entry, looked up, the tested form may be a part): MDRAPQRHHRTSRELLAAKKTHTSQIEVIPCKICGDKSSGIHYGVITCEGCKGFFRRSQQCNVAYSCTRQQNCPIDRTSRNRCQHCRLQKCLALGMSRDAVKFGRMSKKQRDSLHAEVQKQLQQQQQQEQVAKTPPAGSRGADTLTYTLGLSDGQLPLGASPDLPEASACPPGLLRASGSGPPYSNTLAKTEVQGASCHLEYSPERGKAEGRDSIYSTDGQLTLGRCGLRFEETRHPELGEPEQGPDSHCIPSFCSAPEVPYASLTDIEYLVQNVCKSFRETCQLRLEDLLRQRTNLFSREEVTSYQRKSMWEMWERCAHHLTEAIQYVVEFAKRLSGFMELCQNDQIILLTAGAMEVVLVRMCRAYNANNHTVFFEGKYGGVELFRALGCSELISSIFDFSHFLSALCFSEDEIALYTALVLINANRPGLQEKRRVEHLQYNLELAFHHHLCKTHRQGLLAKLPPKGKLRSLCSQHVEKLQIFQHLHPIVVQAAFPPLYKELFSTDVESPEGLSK
#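 Schneider cells (Drosophila), stable Gal4 DBD–ROR gamma + UAS-luc; 1 hr cmpd preincubation; Cu2+ induction 700 uM final; 20 hr ambient; luminescence.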
# SW480 rereplic: induces DNA re-replication in SW480 colon adenocarcinoma cells; SW480 DNA re-replication, Hoechst DNA content imaging, 48 h; Potency, µM (highest dose often 46.1 µM), most hits filed as activators; 340,000 tested, 1.8% active; AID 624297; further: nearly all actives have a fitted effect of over 55% in size
#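 Treated cells incubate 48 hr (37 C, 5% CO2), are stained 40 min with Hoechst, and nuclear fluorescence is enumerated; a rise in nuclei with high DNA signal marks re-replication.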
# Gal4-VP16 FLuc: counter-screen for ROR gamma inhibitors: Gal4-VP16 reporter. Drosophila S2 Gal4-VP16 UAS-luciferase, luminescence, 20 h. Potency, µM (titrated, usually from 53.6 µM), actives largely listed as inhibitors. 310,000 tested, 3.5% active;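 further: Gal4-VP16 expression switched on by copper sulfate through the metallothionein promoter; nearly all actives have a fitted effect of over 50% in size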
# IL-1B inflam inh: inflammasome signaling inhibition, IL-1 beta readout. THP-1 LPS/ATP IL-1B secretion, AlphaLISA, 16 h; stronger effect = lower value. activity change, % at 57.5 µM. 360,000 tested, 4.7% active. AID 743279; in the data active means activity change below about -50%; inconclusive means mostly about -30% to -49%
#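 THP-1 cells pretreated 1 hr with compounds (up to 57.5 uM final), then stimulated with LPS (250 ng/mL final) plus ATP (1.25 mM final); secreted IL-1B measured by AlphaLISA after 16 hr, decreased signal indicating inhibition.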
# A number is an active result; – = inactive; ? = inconclusive; · = not tested or not shown; [ ] = dose if it differs, or a comment. Sampled rows, rich in hits. Any-hit rate of the full collection: about 11%. Unless noted, the call rests on the fitted dose curve; in most records, active means well fitted curve in the direction sought with a large enough effect; inconclusive means small, poorly fitted or top-dose-only effect, or another doubt; inactive means no such curve, though single readings can be large; an effect the other way counts as inactive or inconclusive.
SMILES,MCF10A rereplic,RORg inh,SW480 rereplic,Gal4-VP16 FLuc,IL-1B inflam inh
O=C(CCSc1ccccc1)Nc1nnc(-c2ccccc2)o1,–,10µM,–,11.2µM,–
CN1CCN(C(=S)Nc2ccc(Cl)cc2)CC1,–,–,–,–,–
Cc1onc(-c2ccccc2)c1C(=O)Nc1ccc(NC(=O)c2c(-c3ccccc3)noc2C)cc1,–,·,–,·,–
CS(=O)(=O)NCCCNc1ccc(C(F)(F)F)cc1[N+](=O)[O-],–,–,–,–,–
CCc1ccc(NC(=S)N(Cc2ccccc2)Cc2ccccn2)cc1,–,0.32µM,–,?,-60
COCCn1c(=O)c(-c2cccs2)nc2cnc(N3CCNCC3)nc21,·,–,·,–,·
CC1(C)Cc2ccccc2-c2nnc(-c3ccc4ccccc4n3)n21,–,–,–,–,–
Cc1nn(C)c(C)c1/C=N/NC(=O)CCn1nc(C)c([N+](=O)[O-])c1C,–,–,–,3.55µM,–
NC(=S)Nc1cccc2cc3ccccc3cc12,?,12.6µM,11.6µM,–,–
CCC(=O)Nc1cc(Cl)ccc1C(=O)O,–,–,–,–,–
O=C(COc1ccccc1-c1ccccc1)N/N=C/c1ccc2ccccc2c1,?,?,1.3µM,–,–
COc1cccc(NC(=O)Nc2cccs2)c1,–,6.3µM,–,5µM,–
COc1cc(/C=N\Nc2nc3ccccc3[nH]2)cc(OC)c1OC,?,–,–,–,–
CCCS(=O)(=O)NC(=O)C1(C)CCCN(C(=O)c2ccccc2C(F)(F)F)C1 (centres undefined),·,·,·,·,–
CN(Cc1ccccc1)C(=O)c1cccc(NC(=O)Cc2ccc(NC(=O)C3CCCN(C(=O)c4ccccc4)C3)cc2)c1 (centres undefined),–,·,–,·,–
CC(=O)Nc1ccc(C2=CC(=O)C[C@H](c3ccc(Cl)cc3)C2)cc1,18µM,·,?,·,?
O=C(O)COc1ccc(Oc2ccccc2)cc1,–,?,–,13µM,–
Cc1ccc(Cn2ccc(NC(=O)c3cc4nc5c(c(C(F)(F)F)n4n3)CCc3ccccc3-5)n2)cc1,·,–,·,–,·
COC(=O)C1(C)CCCC2(C)C3CCC(C(C)C)C(CO)C3C(CO)CC12 (centres undefined),·,·,·,·,-60.0
COc1ccc(C2CC(c3ccncc3)=NN2c2ccc(S(N)(=O)=O)cc2)cc1 (centres undefined),2.91µM,·,18.4µM,·,–
CCOc1cc(NC(=S)NCCOC)c(OCC)cc1NC(=O)c1ccco1,–,12.6µM,–,?,–
CC(C)(C)C(=O)NC(=S)N1CCc2ccccc21,–,5µM,?,?,–
CN1C/C(=C/c2ccccc2[N+](=O)[O-])C(=O)/C(=C\c2ccccc2[N+](=O)[O-])C1,1.8µM,·,1.2µM,·,-98
O=C(Cn1c(-c2ccccc2)c[n+]2ccsc12)c1ccc(Br)cc1,–,–,?,–,-86
CCn1nccc1NC(=O)c1ccc2sc([C@@H]3O[C@H](CO)[C@H](O)[C@H](O)[C@H]3O)nc2c1,·,·,·,·,–
SMILES,MCF10A rereplic,RORg inh,SW480 rereplic,Gal4-VP16 FLuc,IL-1B inflam inh
Cc1ccc(S(=O)(=O)N2CCCC(c3nc(-c4ccc(C)o4)no3)C2)cc1 (centres undefined),–,–,–,–,-73.1
CCOC(=O)CCc1c(C)c2ccc(OCC)c(C)c2oc1=O,–,–,–,–,–
CN(C)CCCN(C(=O)c1ccc(S(=O)(=O)N2CCCCCC2)cc1)c1nc2c(F)cccc2s1,–,–,–,–,–
O=C(CCNC(=O)c1ccco1)Nc1ccc(Cl)c(C(F)(F)F)c1,–,–,–,–,–
O=C(c1cccc(F)c1)N1CCC2(CC1)CN(c1ccc(-c3ccccc3)cc1)C2,·,–,·,16µM,·
COc1ccc(COC(=O)N/N=C2/C[C@@H](O)[C@@H](O)[C@@H]3[C@H]4C(=O)N(c5ccc(F)cc5F)C(=O)[C@@H]4CC[C@@H]23)cc1,·,–[10 µM],·,–[10 µM],·
Cc1ccc(N2C(=O)[C@@H]3[C@H](C2=O)C2CCCN2[C@@H]3C(=O)c2ccccc2)cc1 (some centres undefined),?,6.3µM,?,?,–
COc1ccc(CC(=O)OCC(=O)NC2CCCC(C)C2C)cc1OC (centres undefined),–,·,–,·,–
